Measured values: PubChem BioAssay (Tox21)
“And” between values parts separate entries of the source, which are not always exact repeats. Equal values may be shown once. Results filed as inconclusive are left out. Where a structure was tested more than once in an assay, its records may differ in their call. The source made the active and inactive calls. Unless noted, calls follow the shape of the dose curve; as a rule, active = well fitted curve in the direction sought with a large enough effect in the repeat runs; inconclusive = weak or mixed curves; inactive = no such curve, though single readings can be large; an effect the other way counts as inactive or inconclusive.

What was measured:
[1] = qHTS assay to identify small molecule antagonists of the estrogen related receptor (ERR) signaling pathway from Tox21 library - cell viability counter screen (AID 1224834); also: nearly all actives have a fitted effect of over 30% in size; also: potency is read from the fitted curve at half-maximal effect
Method in brief: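 In this quantitative HTS format, ERR cells receive compounds in DMSO and are incubated for 17.5 h at 37 C. Live-cell protease activity is then detected with CellTiter-Fluor.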

[2] = target: Luciferin 4-monooxygenase (Photinus pyralis) (UniProt P08659); assay: qHTS assay to identify small molecule inhibitors of firefly luciferase (AID 1224835); also: nearly all actives have a fitted effect of over 25% in size; also: potency is read from the fitted curve at half-maximal effect
Method in brief: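 Inhibition of purified Photinus luciferase is measured by luminescence. Substrate levels (D-luciferin, ATP) sit at their KM values. Each compound is tested in a concentration series.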

[3] = qHTS assay to identify small molecule agonists of the constitutive androstane receptor (CAR) signaling pathway - cell viability counter screen (AID 1224836); also: nearly all actives have a fitted effect of over 45% in size; also: potency is read from the fitted curve at half-maximal effect
Method in brief: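 HepG2 cells stably carrying hCAR and a CYP2B6-2.2kb reporter were plated 4 h, then given compounds at 15 concentrations plus PK11195 (final 0.75 uM). After 23 h at 37 C, viability was read by CellTiter-Fluor fluorescence.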

[4] = qHTS assay to identify small molecule antagonists of the constitutive androstane receptor (CAR) signaling pathway - cell viability counter screen (AID 1224837); also: nearly all actives have a fitted effect of over 45% in size; also: potency is read from the fitted curve at half-maximal effect
Method in brief: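 In quantitative HTS format, compounds at 15 concentrations were applied to HepG2 cells double-transfected with hCAR and CYP2B6-2.2kb under 50 nM CITCO stimulation; live-cell protease activity was read after 23 hr via CellTiter-Fluor.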

[5] = target: Nuclear receptor subfamily 1 group I member 3 (Homo sapiens) (UniProt Q14994); assay: qHTS assay to identify small molecule antagonists of the constitutive androstane receptor (CAR) signaling pathway (AID 1224838); also: nearly all actives have a fitted effect of over 40% in size; also: potency is read from the fitted curve at half-maximal effect
Method in brief: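 CITCO-stimulated (50 nM final) HepG2 cells stably transfected with hCAR and CYP2B6-2.2kb luciferase were exposed to compounds at 15 concentrations for 24 h at 37 C/5% CO2. A luciferase reagent was added and luminescence recorded after 30 min.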

[6] = target: Nuclear receptor subfamily 1 group I member 3 (Homo sapiens) (UniProt Q14994); assay: qHTS assay to identify small molecule agonists of the constitutive androstane receptor (CAR) signaling pathway (AID 1224839);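 also: HepG2 cells stably carrying human CAR and a CYP2B6 luciferase reporter; nearly all actives have a fitted effect of over 15% in size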
Method in brief: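 HepG2 cells stably expressing hCAR and a CYP2B6-2.2kb luciferase reporter were treated with compounds at 15 concentrations plus 0.75 uM PK11195 (final) for 24 h at 37 C; luminescence was read after ONE-Glo addition.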

[7] = qHTS assay to identify small molecule antagonists of the estrogen related receptor signaling pathway with the pleiotropic PPARgamma coactivator (PGC) from Tox21 10K library - cell viability counter screen (AID 1224840; active = well fitted cell-killing curve with a large enough effect in the repeat runs, not every such curve was filed as active; also: nearly all actives have a fitted effect of over 40% in size)
Method in brief: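 Viability counter screen, PGC/ERR cells: 17.5 h compound exposure at 37 C, CellTiter-Fluor fluorescence endpoint.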

[8] = target: Thyrotropin receptor (Homo sapiens) (UniProt P16473); assay: qHTS assay to identify small molecule agonists of the thyroid stimulating hormone receptor (TSHR) signaling pathway (AID 1224843; calls by dose curve; also: nearly all actives have a fitted effect of over 45% in size; also: potency is read from the fitted curve at half-maximal effect)
Method in brief: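 Agonist activity read as cAMP rise via d2/cryptate HTRF competition, 1 h room-temperature detection, in HEK293 cells expressing TSHR. Fifteen-point titrations, each run in triplicate, with a 30 min room-temperature incubation beforehand.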

[9] = qHTS assay to identify small molecule agonists of the hypoxia (HIF-1) signaling pathway - cell viability counter screen (AID 1224844; calls by dose curve; also: nearly all actives have a fitted effect of over 50% in size)
Method in brief: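 Same wells as the HIF-1 reporter screen; ME-180 cells carrying HRE-bla, 17 hr treatment at 37C; CellTiter-Glo luminescence read after 30 min at room temperature.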

[10] = qHTS assay to identify small molecule agonists of H2AX (AID 1224845; active = well fitted activation curve with a large enough effect in the signal ratio in the repeat runs, not every such curve was filed as active; the % refers to the signal ratio)
Method in brief: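 Phospho-H2AX Ser139 measured by HTRF (ex 320 nm; em 665 and 620 nm) after 24 hr antibody incubation. Compounds, 15 concentrations, 0.76% DMSO, were applied to CHO-K1 cells for 3hr at 37C before lysis.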

[11] = qHTS assay to identify small molecule agonists of the hypoxia (HIF-1) signaling pathway (AID 1224846; active = well fitted activation curve with a large enough effect in the signal ratio in the repeat runs, not every such curve was filed as active; the % refers to the signal ratio)
Method in brief: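 In ME-180 cells bearing an HRE-bla construct, 17 h treatment with DMSO-dissolved compounds at 37C was followed by CCF4-AM loading to quantify reporter induction.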

[12] = qHTS assay to identify small molecule agonists of H2AX - cell viability counter screen (AID 1224847; calls by dose curve; also: nearly all actives have a fitted effect of over 30% in size; also: potency is read from the fitted curve at half-maximal effect)
Method in brief: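 Wild-type CHO-K1 cells (10% FBS medium) were plated overnight at 37C, exposed to compounds at 15 concentrations for 3 hr at 37C (0.76% DMSO final), and viability was read as CellTiter-Glo luminescence after 30 min at room temperature.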

[13] = qHTS RealTime-Glo MT Cell Viability Assay in HepG2 cells - 24 hour (AID 1224867); also: nearly all actives have a fitted effect of over 50% in size; also: potency is read from the fitted curve at half-maximal effect
Method in brief: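 qHTS, HepG2, 600 cells/well, RealTime-Glo (NanoLuc + prosubstrate) added with cells; 5 h preincubation; DMSO compound addition; 37 C; luminescence at 0/8/16/24/32/40 h.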

[14] = A CellTox Green Cytotoxicity Assay to monitor cytotoxicity in HEK293 cells - 0 hour (AID 1224869); also: nearly all actives have a fitted effect of over 50% in size; also: potency is read from the fitted curve at half-maximal effect
Method in brief: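 Homogeneous no-lysis format: HEK293 cell suspension mixed with CellTox Green reagent, seeded, incubated 5 h at 37 C/5% CO2, then dosed by pintool with compound in DMSO.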

[15] = qHTS assay to identify small molecule antagonists of the estrogen related receptor signaling pathway with the pleiotropic PPARgamma coactivator (PGC) from Tox21 10K library (AID 1224841; call rule not given here; also: actives are mostly falling curves and most rising ones were filed inactive; nearly all actives have a fitted effect of over 50% in size; also: potency is read from the fitted curve at half-maximal effect)
Method in brief: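 In the PGC/ERR line, DMSO solutions of test chemicals are pin-delivered to 2,000 cells/well six hours after dispensing. Following eighteen hours' incubation, One-Glo reagent is added and luminescence recorded.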

[16] = qHTS assay to identify small molecule agonists of the estrogen related receptor signaling pathway with the pleiotropic PPARgamma coactivator (PGC) from Tox21 10K library (AID 1224842); also: nearly all actives have a fitted effect of over 15% in size; also: potency is read from the fitted curve at half-maximal effect
Method in brief: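 Luminescence from One-Glo (30 min, room temperature) measured after PGC/ERR cells had 18 h at 37 C with pinned compound (23 nL in DMSO). Cells had been seeded at 2,000 per well and pre-incubated 6 h.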

[17] = qHTS assay to identify small molecule antagonists of the estrogen related receptor (ERR) signaling pathway from Tox21 library (AID 1224848); also: nearly all actives have a fitted effect of over 50% in size; also: potency is read from the fitted curve at half-maximal effect
Method in brief: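 Luciferase luminescence (ONE-Glo, 30 min room temperature) was the read-out. Cells of the NTP-supplied ERR line, 2,000 per well, were given 6 h at 37 C before compound addition in DMSO and 18 h exposure at 37 C.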

[18] = qHTS assay to identify small molecule agonists of the estrogen related receptor (ERR) signaling pathway from Tox21 library (AID 1224849; calls by dose curve; also: nearly all actives have a fitted effect of over 15% in size; also: potency is read from the fitted curve at half-maximal effect); details: ERR reporter cell line, ONE-Glo luciferase, 18 h
Method in brief: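 Reporter cells (ERR, NTP source) treated with Tox21 10K compounds 18 h, 37 C. Readout: ONE-Glo luminescence, 30 min RT.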

[19] = qHTS RealTime-Glo MT Cell Viability Assay in HEK293 cells - 32 hour (AID 1224868); also: nearly all actives have a fitted effect of over 50% in size; also: potency is read from the fitted curve at half-maximal effect
Method in brief: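 Assay medium contained NanoLuc luciferase plus cell-permeant prosubstrate, added with HEK293 cells at 600 cells/well. After 5 h at 37 C/5% CO2 compounds were added; plates stayed at 37 C for 40 h with serial luminescence reads.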

[20] = qHTS assay to identify small molecule agonists of the estrogen related receptor signaling pathway with the pleiotropic PPARgamma coactivator (PGC) (AID 1224823)
Method in brief: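 Luminescence from One-Glo reagent (30 min, room temperature) was read after 18 h compound treatment at 37 C of PGC/ERR cells plated 6 h beforehand; compounds delivered in DMSO by pin tool.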
% is scaled to controls: 0 for no effect and ±100 for the full control effect.

Chain of Nuclear receptor subfamily 1 group I member 3 (Homo sapiens) (Q14994 whole entry, looked up): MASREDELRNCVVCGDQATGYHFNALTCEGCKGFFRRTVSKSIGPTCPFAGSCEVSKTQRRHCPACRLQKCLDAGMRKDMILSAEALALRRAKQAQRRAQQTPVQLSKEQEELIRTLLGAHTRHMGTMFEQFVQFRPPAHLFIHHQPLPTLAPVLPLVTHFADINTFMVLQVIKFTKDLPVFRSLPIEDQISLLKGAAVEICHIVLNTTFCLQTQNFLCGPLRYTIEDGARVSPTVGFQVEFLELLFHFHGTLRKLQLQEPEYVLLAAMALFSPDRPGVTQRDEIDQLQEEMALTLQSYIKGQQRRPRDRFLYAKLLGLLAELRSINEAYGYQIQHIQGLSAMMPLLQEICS
Chain of Luciferin 4-monooxygenase (Photinus pyralis) (P08659 whole entry, looked up): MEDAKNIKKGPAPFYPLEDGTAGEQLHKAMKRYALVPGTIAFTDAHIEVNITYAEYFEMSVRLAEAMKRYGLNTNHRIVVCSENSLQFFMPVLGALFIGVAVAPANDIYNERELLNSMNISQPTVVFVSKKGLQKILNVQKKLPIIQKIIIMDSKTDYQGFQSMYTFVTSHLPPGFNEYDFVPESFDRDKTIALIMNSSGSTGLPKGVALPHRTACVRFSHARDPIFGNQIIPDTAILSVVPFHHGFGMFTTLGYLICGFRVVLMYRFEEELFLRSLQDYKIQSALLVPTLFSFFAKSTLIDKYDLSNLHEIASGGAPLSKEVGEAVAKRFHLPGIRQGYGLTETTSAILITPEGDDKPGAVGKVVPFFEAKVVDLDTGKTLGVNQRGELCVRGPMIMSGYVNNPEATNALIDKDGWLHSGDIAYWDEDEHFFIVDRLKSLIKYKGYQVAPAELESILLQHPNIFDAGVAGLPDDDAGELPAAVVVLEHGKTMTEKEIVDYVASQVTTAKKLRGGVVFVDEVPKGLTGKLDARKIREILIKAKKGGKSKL
Chain of Thyrotropin receptor (Homo sapiens) (P16473 whole entry, looked up): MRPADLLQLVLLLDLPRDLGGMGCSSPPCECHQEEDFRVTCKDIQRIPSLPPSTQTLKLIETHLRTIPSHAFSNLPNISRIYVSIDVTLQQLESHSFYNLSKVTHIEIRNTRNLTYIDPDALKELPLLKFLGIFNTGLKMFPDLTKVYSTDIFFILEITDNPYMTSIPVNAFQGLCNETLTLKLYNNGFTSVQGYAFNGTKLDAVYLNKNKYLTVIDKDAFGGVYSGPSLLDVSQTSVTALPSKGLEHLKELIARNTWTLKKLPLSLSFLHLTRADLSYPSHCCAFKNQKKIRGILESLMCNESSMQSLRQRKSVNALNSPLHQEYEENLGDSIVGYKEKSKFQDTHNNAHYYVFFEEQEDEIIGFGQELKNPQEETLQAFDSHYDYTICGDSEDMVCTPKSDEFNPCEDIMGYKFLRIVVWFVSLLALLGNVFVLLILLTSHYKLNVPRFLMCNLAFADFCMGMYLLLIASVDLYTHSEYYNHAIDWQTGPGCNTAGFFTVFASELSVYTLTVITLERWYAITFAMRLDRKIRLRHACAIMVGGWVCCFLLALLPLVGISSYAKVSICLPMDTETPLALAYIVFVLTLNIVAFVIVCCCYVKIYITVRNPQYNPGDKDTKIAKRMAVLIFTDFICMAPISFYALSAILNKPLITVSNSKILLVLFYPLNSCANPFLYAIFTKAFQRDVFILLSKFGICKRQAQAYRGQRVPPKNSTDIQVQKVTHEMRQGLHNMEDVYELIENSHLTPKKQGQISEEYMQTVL

COC(=O)c1sccc1S(=O)(=O)NC(=O)Nc1nc(C)nc(OC)n1
inactive: Potency [1] | Potency [2] | Potency [3] | Potency [4] | Potency [5] | Potency [6] | Potency [7] | Potency [8] | Potency [9] | Potency [10] | outcome [11] | Potency [12] | Potency [13] | Potency [14]

C=C(C)C(=O)OCC1CO1 (stereo not drawn)
inactive: Potency [1] | Potency [2] | Potency [3] | Potency [4] | Potency [5] | Potency [6] | Potency [7] | Potency [15] | Potency [16] | Potency [8] | Potency [9] | outcome [11] | Potency [12] | Potency [17] | activity change, positive = activation ([18]; at 92.4 µM (top of the series)) -2.17% and 2.32% | Potency [13] | Potency [19]

C#C[C@]1(O)CC[C@H]2[C@@H]3CCC4=CC(=O)CC[C@]4(C)[C@H]3CC[C@@]21C
inactive: Potency [1] | Potency [2] | Potency [3] | Potency [4] | Potency [6] | Potency [8] | Potency [9] | Potency [10] | Potency [12] | Potency [13] | Potency [14]

Nc1ccc(Cl)cc1N
inactive: Potency [1] | Potency [7] | Potency [15] | Potency [8] | outcome [11] | Potency [12] | Potency [17] | Potency [13]
active: Potency [2] 13.1 µM and 7.1 µM | Potency [3] 4.33 µM | Potency [4] 6.86 µM | Potency [5] 217 nM | Potency [16] 8.98 µM and 386 nM | Potency [18] 8.31 µM [activator] | activity change, positive = activation ([18]; at 92.4 µM (top of the series)) 19.2% | Potency [14] 40 µM

CN(C)C(=O)Nc1ccc(Cl)cc1
inactive: Potency [1] | Potency [2] | Potency [3] | Potency [4] | Potency [5] | Potency [6] | Potency [7] | Potency [8] | Potency [9] | Potency [10] | outcome [11] | Potency [12] | Potency [13] | Potency [19]

NNC(N)=S
active: Potency [1] 22.5 µM | Potency [4] 63.5 µM | Potency [5] 63500 nM | Potency [17] 16 µM and 61.1 µM
inactive: Potency [2] | Potency [3] | Potency [6] | Potency [7] | Potency [16] | Potency [8] | Potency [9] | outcome [11] | Potency [12] | activity change, positive = activation ([18]; at 92.4 µM (top of the series)) -76.7% and -56.6% | Potency [13] | Potency [19]
31.8 µM (active) and inactive: Potency [15]

Cc1ccccc1[N+](=O)[O-]
inactive: Potency [1] | Potency [2] | Potency [3] | Potency [4] | Potency [5] | Potency [6] | Potency [8] | Potency [9] | Potency [10] | outcome [11] | Potency [12] | Potency [13] | Potency [19] | Potency [14]

Cc1c(COC(=O)[C@@H]2[C@H](/C=C(\Cl)C(F)(F)F)C2(C)C)cccc1-c1ccccc1
53.2 µM (active) and inactive: Potency [5]
active: Potency [19] 21.4 µM
inactive: Potency [1] | Potency [2] | Potency [3] | Potency [4] | Potency [6] | Potency [9] | Potency [10] | outcome [11] | Potency [13] | Potency [14]

c1ccc(-c2cccc(-c3ccccc3)c2)cc1
active: Potency [2] 9.03 µM and 7.96 µM
inactive: Potency [1] | Potency [3] | Potency [4] | Potency [7] | Potency [8] | Potency [9] | Potency [10] | outcome [11] | Potency [12] | Potency [13] | Potency [19] | Potency [14]

Cc1cc(Cl)ccc1OCCCC(=O)O
active: Potency [2] 73.8 µM
inactive: Potency [1] | Potency [3] | Potency [4] | Potency [6] | Potency [7] | Potency [8] | Potency [9] | Potency [10] | outcome [11] | Potency [12] | Potency [13] | Potency [19] | Potency [14]

N#Cc1cc(Br)c(O)c(Br)c1
inactive: Potency [1] | Potency [2] | Potency [3] | Potency [4] | Potency [5] | Potency [6] | Potency [16] | Potency [8] | Potency [9] | outcome [11] | activity change, positive = activation ([18]; at 92.4 µM (top of the series)) -51.5% and -34.9% | Potency [13] | Potency [14]
active: Potency [15] 54.4 µM and 41.7 µM | Potency [17] 48.5 µM and 37.1 µM

COc1ccc(C(CN(C)C)C2(O)CCCCC2)cc1 (stereo not drawn)
inactive: Potency [1] | Potency [2] | Potency [3] | Potency [4] | Potency [7] | Potency [8] | Potency [9] | Potency [10] | outcome [11] | Potency [12] | Potency [13] | Potency [19] | Potency [14]

OCC(O)CO
inactive: Potency [1] | Potency [2] | Potency [3] | Potency [4] | Potency [15] | Potency [16] | Potency [8] | Potency [9] | outcome [11] | Potency [12] | Potency [17] | activity change, positive = activation ([18]; at 92.4 µM (top of the series)) 2.36% and 0.0013% | Potency [13] | Potency [19] | Potency [14]

C=C(C)[C@H]1Cc2c(ccc3c2O[C@@H]2COc4cc(OC)c(OC)cc4[C@@H]2C3=O)O1
inactive: outcome [20] | Potency [6] | Potency [16] | Potency [9] | outcome [11] | activity change, positive = activation ([18]; at 42.5 µM (top of the series)) -51.1% | activity change, positive = activation ([18]; at 92.4 µM (top of the series)) -64.6% and -64.1% | Potency [14]
active: Potency [1] 8.75 µM and 8.63 µM and 376 nM | Potency [3] 875 nM and 1.54 µM and 668 nM | Potency [4] 1.96 µM and 770 nM and 531 nM | Potency [5] 3.48 µM and 19.3 µM and 3.35 µM | Potency [15] 34.8 nM and 4.9 nM | Potency [8] 24.7 µM and 17.2 µM and 26.6 µM | Potency [12] 91 nM | Potency [17] 39.1 nM and 9.7 nM and 10.6 nM | Potency [13] 27.9 µM and 27.5 µM | Potency [19] 55.7 nM and 11 nM and 47.7 nM
